This passage reports growth results from PubChem BioAssay (NCI).

What all share (assay): NCI-60 one-dose screen, 48 h (100 = growth as untreated, 0 = no growth, -100 = all killed)
Holding throughout (settings): 10 µM unless noted

Experiment [1] concerns SK-MEL-2 melanoma.
The test system of experiment [2] is EKVX NSCLC.
In experiment [3] the test system is SN12C renal.
Experiment [4] deals with UO-31 renal.
The subject of experiment [5] is TK-10 renal.
For experiment [6], the system named is ACHN renal.
For experiment [7], the system named is CAKI-1 renal.
Experiment [8] has as its system A498 renal.
The test system of experiment [9] is CCRF-CEM leukemia.
The test system of experiment [10] is MOLT-4 leukemia.
The test system of experiment [11] is RPMI-8226 leukemia.
Experiment [12] concerns OVCAR-8 ovarian.
The subject of experiment [13] is OVCAR-5 ovarian.
Experiment [14] deals with OVCAR-4 ovarian.
For experiment [15], the system named is SK-OV-3 ovarian.
Experiment [16] concerns IGROV1 ovarian.
The subject of experiment [17] is OVCAR-3 ovarian.
The subject of experiment [18] is HS 578T breast.
In experiment [19] the test system is NCI/ADR-RES ovarian.
Experiment [20] relates to SR leukemia.

Each structure is given as a SMILES string. This is part of a sample that, as a whole, favours compounds with a hit. Of some 83,000 tested, about 20% had one in any assay.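 Negative percent growth values reflect cell death: -40 means 40% of the cells present at the start died, and -100 means all died.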 Values without a mark were called inactive. Activity calls are given as the source filed them. The calls were made as follows: active = growth percent below 10; inactive = the rest.

With `C=C(COC(C)=O)[C@H]1CC/C(C)=C/CC/C(C)=C/CC[C@@]2(C)O[C@H]2C1`, the growth was 101% in experiment [1]; 106% in [2]; 106% in [3]; 99.9% in [4]; 108% in [5]; 99.8% in experiment [6]. Further, the growth in experiment [7] is 126%; in experiment [8], 119%; in experiment [9] it was 328%; in experiment [10] it was 110%; in experiment [11], 180%; in experiment [12], 103%. For the same compound, the growth in experiment [13] is 99.2%; in [14], 115%; in [15], 125%; in experiment [16], 103%; in experiment [17] it was 121%; in [18], 108%. For the same compound, in experiment [19], the growth is 102%.
For the compound `CCOC(=O)c1ccc2c(c1)nc(-c1ccc(Cl)cc1)n2-c1cc(C(C)(C)C)[nH]n1`, the growth in [1] is 38.7%; in experiment [2], 47.6%; in [3], 60.5%; in experiment [4], 36.3%; in experiment [5], 84.9%; in experiment [6] it was 35.8%. The growth is 25.5% in [7]; 45.3% in [8]; 22.3% in [9]; -22.3% (active) in experiment [20]; 75.6% in experiment [11]; 70.1% in experiment [12]. Further, the growth is 60.5% in [13]; 63.5% in experiment [14]; 18.9% in [15]; 42.3% in experiment [16]; 13.5% in experiment [17]; 53.9% in experiment [18]. Besides, in [19], the growth was 4.4% (active).
In the case of `O=C1Nc2ccc(Cl)cc2/C1=C\c1c(-c2ccc(F)cc2)nc2ccccn12`, the growth in experiment [1] was 66.2%; in [2] it was 33.8%; in [3] it was 6.4% (active); in [4], 6.63% (active); in experiment [5] it was 82.8%; in experiment [6], 31.4%. Also, the growth in [7] was 40.2%; in [8], -18% (active); in [9], 5.38% (active); in experiment [10], -4.17% (active); in experiment [11], 70.4%; in experiment [12] it was 22%. For the same compound, the growth in [13] was 37%; in experiment [14] it was -69.7% (active); in experiment [15] it was -52.1% (active); in experiment [16] it was 20.6%; in experiment [17], -70.4% (active); in experiment [18] it was 1% (active). In addition, the growth in experiment [19] was -37% (active).
Take `CCC(=O)OCc1ccc(OC)cc1`: the growth in experiment [1] was 112%; in [2], 107%; in [3] it was 91%; in experiment [4], 82%; in experiment [5], 107%; in [6], 103%. Moreover, the growth was 96.6% in [7]; 144% in experiment [8]; 99.4% in [9]; 95.3% in experiment [10]; 107% in [11]; 102% in experiment [12]. Moreover, the growth was 95% in experiment [13]; 107% in experiment [14]; 108% in [15]; 102% in experiment [16]; 110% in experiment [17]; 135% in experiment [18]. For the same compound, the growth in experiment [19] was 99.4%.
In the case of `CCOC(=O)C1=C(C)NC(=S)NC1c1ccccc1` (centres undefined), the growth in [1] is 113%; in experiment [2], 97.6%; in experiment [3], 103%; in experiment [4], 76.4%; in experiment [5], 104%; in experiment [6], 99.6%. The growth in [7] is 87.5%; in experiment [8] it was 86.3%; in [9], 109%; in experiment [20] it was 94.3%; in experiment [11], 112%; in experiment [12], 103%. The growth is 101% in experiment [13]; 98.5% in experiment [14]; 114% in experiment [15]; 97.4% in experiment [16]; 110% in experiment [17]; 98.9% in [18].
Turning to `COc1cccc(N2CCN(c3ncnc4cc[nH]c34)CC2)c1`, the growth was 64.7% in experiment [1]; 50.1% in [2]; 85.5% in [3]; 65% in [4]; 52.8% in experiment [5]; 59.6% in experiment [6]. The growth in [7] was 71.6%; in [8], 41.3%; in experiment [9], 60.9%; in [20], 39.4%; in [11], 35.4%; in experiment [12], 40.3%. For the same compound, the growth in experiment [13] was 104%; in [14], 69.2%; in experiment [15], 86.5%; in experiment [16], 85.4%; in experiment [17], 70.9%; in experiment [18], 92.5%.
As for `O=C(c1ccc(OCCN2CCCCC2)cc1)c1c(-c2ccc(O)cc2)sc2cc(O)ccc12`, the growth in experiment [1] is 102%; in experiment [2] it was 83.3%; in experiment [3], 80.4%; in experiment [4], 67.1%; in experiment [5], 129%; in [6], 91.5%. Also, the growth in experiment [7] was 76%; in [8] it was 90.9%; in [9], 59.7%; in [10], 76.3%; in experiment [11], 82.9%; in experiment [12] it was 86.8%. The growth in experiment [13] is 124%; in [14] it was 72.8%; in experiment [15], 100%; in [16], 76.1%; in experiment [17], 91.8%; in experiment [19], 91.5%.
Consider `CN(C)c1ccc(/C=C\c2cccc[n+]2C)cc1`, for which the growth in experiment [1] was 75.6%; in experiment [2], 23%; in experiment [3], 52.2%; in experiment [4], 59.5%; in experiment [5] it was 67.2%; in [6], 77.3%. The growth was 42.1% in [7]; 13.4% in experiment [8]; 49.6% in [9]; 74.4% in [10]; 3.96% (active) in experiment [11]; 28.6% in experiment [12]. For the same compound, the growth in [13] is 49.5%; in [14], 34.1%; in [15], 42.2%; in experiment [16] it was 68.8%; in experiment [17] it was 9.08% (active); in experiment [18] it was 61.5%. For the same compound, the growth in experiment [19] is 105%.
